Reference: PubChem BioAssay (NCI)
Compounds without any hit were thinned out: in the full panel of roughly 83,000, 20% have a hit.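 Testing used 96-well plates and a 48-hour single-concentration exposure. Example: -40 means 40% of the starting cells died.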 Calls of active or inactive are those of the source. The calls were made as follows: active = growth percent below 10; inactive = the rest.

Key:
Experiment in all cases: NCI-60 one-dose screen, 48 h (100 = growth as untreated, 0 = no growth, -100 = all killed)
Conditions in all cases: 10 µM unless noted
SK-MEL-2 melanoma = test system: SK-MEL-2 melanoma
EKVX NSCLC = test system: EKVX NSCLC
SN12C renal = test system: SN12C renal
UO-31 renal = test system: UO-31 renal
TK-10 renal = test system: TK-10 renal
ACHN renal = test system: ACHN renal
CAKI-1 renal = test system: CAKI-1 renal
CCRF-CEM leukemia = test system: CCRF-CEM leukemia
MOLT-4 leukemia = test system: MOLT-4 leukemia
SR leukemia = test system: SR leukemia
RPMI-8226 leukemia = test system: RPMI-8226 leukemia
OVCAR-8 ovarian = test system: OVCAR-8 ovarian
OVCAR-5 ovarian = test system: OVCAR-5 ovarian
OVCAR-4 ovarian = test system: OVCAR-4 ovarian
SK-OV-3 ovarian = test system: SK-OV-3 ovarian
IGROV1 ovarian = test system: IGROV1 ovarian
OVCAR-3 ovarian = test system: OVCAR-3 ovarian
HS 578T breast = test system: HS 578T breast
NCI/ADR-RES ovarian = test system: NCI/ADR-RES ovarian

Measured: growth

O=C(Cc1ccc(/C=C/C(=O)c2ncc[nH]2)cc1)Nc1ccc(C(F)(F)F)cc1
inactive: SK-MEL-2 melanoma 100% | EKVX NSCLC 71.8% | SN12C renal 29.5% | TK-10 renal 87.5% | ACHN renal 56% | CAKI-1 renal 68.7% | OVCAR-5 ovarian 78.9% | OVCAR-4 ovarian 51.1% | SK-OV-3 ovarian 73.3% | IGROV1 ovarian 23.7% | HS 578T breast 36.1% | NCI/ADR-RES ovarian 60.3%
active: UO-31 renal -41.7% | CCRF-CEM leukemia -9.03% | MOLT-4 leukemia 6.36% | SR leukemia 0.627% | RPMI-8226 leukemia -38.2% | OVCAR-8 ovarian -2.81% | OVCAR-3 ovarian 1.88%

C#CC(=O)Nc1cccc2c1cc(C)n2-c1nc2c(c(NCc3ccccc3)n1)CCCC2
active: SK-MEL-2 melanoma -74.5% | EKVX NSCLC -39.3% | SN12C renal -66.2% | UO-31 renal -76% | TK-10 renal -98.1% | ACHN renal -73.6% | CAKI-1 renal -43.2% | CCRF-CEM leukemia -26.5% | MOLT-4 leukemia -33.4% | SR leukemia -32.2% | RPMI-8226 leukemia -22.3% | OVCAR-8 ovarian -14% | OVCAR-5 ovarian -16% | OVCAR-4 ovarian -35.7% | SK-OV-3 ovarian -94.4% | IGROV1 ovarian -28.1% | OVCAR-3 ovarian -9.24% | HS 578T breast -7.53% | NCI/ADR-RES ovarian 6.91%

COc1cc2c(cc1[N+](=O)[O-])-c1ccc([N+](=O)[O-])cc1/C2=N\O
inactive: SK-MEL-2 melanoma 92.6% | EKVX NSCLC 76.7% | SN12C renal 91.1% | UO-31 renal 67.6% | TK-10 renal 78.9% | ACHN renal 72.5% | CAKI-1 renal 83.4% | CCRF-CEM leukemia 78.2% | MOLT-4 leukemia 83.3% | SR leukemia 62% | RPMI-8226 leukemia 84% | OVCAR-8 ovarian 80.1% | OVCAR-5 ovarian 102% | OVCAR-4 ovarian 79.6% | SK-OV-3 ovarian 96.4% | IGROV1 ovarian 97.3% | OVCAR-3 ovarian 104% | HS 578T breast 89% | NCI/ADR-RES ovarian 77.1%

c1ccc(-c2nn(-c3ccccc3)[n+](-c3ccccc3-c3ccccc3)n2)cc1
inactive: EKVX NSCLC 11.7% | SN12C renal 12.9% | UO-31 renal 80.1% | TK-10 renal 26% | ACHN renal 56% | CAKI-1 renal 88.2% | CCRF-CEM leukemia 17.2% | MOLT-4 leukemia 22.9% | RPMI-8226 leukemia 15.3% | OVCAR-5 ovarian 37.1% | OVCAR-4 ovarian 22.3% | SK-OV-3 ovarian 36.5% | IGROV1 ovarian 30.9% | NCI/ADR-RES ovarian 93.1%
active: SK-MEL-2 melanoma -15.8% | SR leukemia 8.06% | OVCAR-8 ovarian -32.8% | OVCAR-3 ovarian 1.32% | HS 578T breast 9.51%

CC(Oc1ccc(C(=O)NS(=O)(=O)C(C)(C)C)cc1C(F)(F)F)c1ccc(Oc2ccccc2)cn1 (configuration not stated)
active: OVCAR-3 ovarian 8.07%
inactive: SK-MEL-2 melanoma 35.5% | EKVX NSCLC 86.5% | SN12C renal 86.1% | UO-31 renal 67.9% | TK-10 renal 79.7% | ACHN renal 89.4% | CAKI-1 renal 40.8% | CCRF-CEM leukemia 74.1% | MOLT-4 leukemia 98.5% | SR leukemia 25.9% | RPMI-8226 leukemia 94.8% | OVCAR-8 ovarian 75.2% | OVCAR-5 ovarian 101% | OVCAR-4 ovarian 93.1% | SK-OV-3 ovarian 104% | IGROV1 ovarian 64.8% | HS 578T breast 60.4% | NCI/ADR-RES ovarian 83%

CCCCCCCCOC(=O)c1ccc(O)c(OC)c1
active: CCRF-CEM leukemia 1.05%
inactive: SK-MEL-2 melanoma 97.7% | EKVX NSCLC 105% | SN12C renal 85.8% | UO-31 renal 50.8% | TK-10 renal 98.6% | ACHN renal 103% | CAKI-1 renal 91.9% | MOLT-4 leukemia 12.9% | SR leukemia 85.3% | RPMI-8226 leukemia 89.2% | OVCAR-8 ovarian 96.3% | OVCAR-5 ovarian 107% | OVCAR-4 ovarian 78.2% | SK-OV-3 ovarian 103% | IGROV1 ovarian 59.8% | OVCAR-3 ovarian 101% | HS 578T breast 97.8% | NCI/ADR-RES ovarian 96%

CCC(=O)c1ccc(O)c(OC)c1
inactive: SK-MEL-2 melanoma 103% | EKVX NSCLC 114% | SN12C renal 94.9% | UO-31 renal 101% | TK-10 renal 99.2% | ACHN renal 103% | CAKI-1 renal 100% | CCRF-CEM leukemia 91% | MOLT-4 leukemia 101% | SR leukemia 108% | RPMI-8226 leukemia 93.7% | OVCAR-8 ovarian 99.4% | OVCAR-5 ovarian 107% | OVCAR-4 ovarian 107% | SK-OV-3 ovarian 122% | IGROV1 ovarian 102% | OVCAR-3 ovarian 110% | HS 578T breast 95.7% | NCI/ADR-RES ovarian 104%

COc1ccc(/C(=C\c2ccccc2)C(=O)O)cc1OC
inactive: SK-MEL-2 melanoma 98.3% | EKVX NSCLC 101% | SN12C renal 98.4% | UO-31 renal 88.9% | TK-10 renal 104% | ACHN renal 94.8% | CAKI-1 renal 97.4% | CCRF-CEM leukemia 117% | MOLT-4 leukemia 108% | SR leukemia 108% | RPMI-8226 leukemia 102% | OVCAR-8 ovarian 105% | OVCAR-5 ovarian 87.5% | OVCAR-4 ovarian 103% | SK-OV-3 ovarian 105% | IGROV1 ovarian 96% | OVCAR-3 ovarian 104% | HS 578T breast 97% | NCI/ADR-RES ovarian 93.8%
